In the library only some 3.5% were active in any assay of this set; here they are far more common.
ATG4B inhibitor: ATG4B protease inhibitors, primary screen, biochemical, fluorescence, uHTS | Cysteine protease ATG4B (Homo sapiens), Q9Y4P1 | ATG4B cleavage of LC3-PLA2, NBD-HPC fluorescence, 1 h | inhibition, % at 8.33 µM | 340,000 compounds, 0.51% hits; in the data active means inhibition above about 40%
Target sequence (Q9Y4P1 whole entry, looked up): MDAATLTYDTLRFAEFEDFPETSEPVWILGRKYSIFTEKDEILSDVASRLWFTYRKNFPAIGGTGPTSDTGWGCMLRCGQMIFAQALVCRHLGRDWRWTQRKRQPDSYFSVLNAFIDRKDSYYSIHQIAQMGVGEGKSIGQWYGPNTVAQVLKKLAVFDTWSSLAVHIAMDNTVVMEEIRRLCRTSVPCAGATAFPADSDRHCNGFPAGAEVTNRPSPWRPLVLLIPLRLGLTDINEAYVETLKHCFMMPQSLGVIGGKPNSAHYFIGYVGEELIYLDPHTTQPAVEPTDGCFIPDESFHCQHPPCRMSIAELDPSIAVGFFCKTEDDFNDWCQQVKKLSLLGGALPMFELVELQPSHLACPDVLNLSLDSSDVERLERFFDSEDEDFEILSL
CHRM1 antagonist: human M1 muscarinic receptor antagonists, primary screen, CHO-K1 cells, Fluo-8 calcium fluorescence, 1536-well; inhibition, % at 3 µM; CHO-K1 hM1, ACh EC80 antagonist; 360,000 compounds, 1.3% hits; Muscarinic acetylcholine receptor M1 (Homo sapiens), P11229;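 active means percent inhibition above its own plate's cutoff, namely the mean of that plate's compound wells plus 3 SD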;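 further: peak over basal fluorescence ratio during 140 s after agonist addition; 0% = ACh EC80 plus DMSO and 100% = DMSO alone without agonist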
M1 ag: human M1 muscarinic receptor agonists, primary screen, Fluo-8 calcium fluorescence, CHO-K1 cells, HTS; activation, % at 3 µM; CHO-K1 hM1, agonist mode; 0% DMSO, 100% acetylcholine EC100; AID 588814, 2011; 360,000 compounds, 0.33% hits; Muscarinic acetylcholine receptor M1 (Homo sapiens), P11229;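 active means activation above the run's mean compound activation plus 3 SD, cut at about 16% in these data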;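 further: peak over basal fluorescence ratio within a 140 s kinetic read after compound addition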
Myeloid diff 2: induction of myeloid progenitor differentiation, primary screen, cell-based, flow cytometry, MLPCN library. AID 624256, 2012. ER-HoxA9 myeloid progenitors, lysozyme-GFP differentiation. calls only at 10 µM. 360,000 compounds, 1% hits;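 active means normalized GFP-positive differentiation at or above the plate's own cutoff, the solvent-only control mean plus 3 SD; inconclusive means no clear call, values can overlap the other calls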;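 further: cells exposed to compound for four days before flow analysis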
SKN-1 block: suppressors of acrylamide-induced Pgst-4::GFP reporter in worms, primary screen, SKN-1 inhibitor project, whole organism, uHTS, GFP/RFP fluorescence ratio, strain VP596 | C. elegans VP596 Pgst-4::GFP/RFP ratio, 24 h | inhibition, % at 21.8 µM | 360,000 compounds, 0.49% hits;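 active means interference check ratio from 0.5 to 1.5 plus GFP to RFP signal ratio inhibition reaching or exceeding a fixed threshold, cut at about 30% in these data, passing the limit was not always enough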
CHRM1 PAM: human M1 muscarinic receptor positive allosteric modulators, primary screen, CHO-K1 cells, Fluo-8 calcium fluorescence, 1536-well. Muscarinic acetylcholine receptor M1 (Homo sapiens), P11229. CHO-K1 hM1, ACh EC20; 0% = ACh EC20, 100% = maximal ACh. activation, % at 3 µM. 360,000 compounds, 0.088% hits; in the data active means activation above about 19%, passing the limit was not always enough
Numbers without * were called inactive; i = inactive; ? = inconclusive; . = no result shown; + = active, no number.

SMILES | ATG4B inhibitor | CHRM1 antagonist | M1 ag | Myeloid diff 2 | SKN-1 block | CHRM1 PAM
COc1cc(C(=O)NCc2ccccc2Cl)ccc1OCC(=O)N1CCOCC1 | -4.8 | -7.8 | -1.2 | i | -4.5 | 11.4
COc1ccccc1-c1c(C)oc2cc(OC(=O)c3ccco3)ccc2c1=O | -5.0 | -7.5 | -1.0 | i | 3.8 | 3.2
O=C(CN1CCN(C(c2ccccc2)c2ccccc2)CC1)N1CCOCC1 | -5.6 | 63.1* | 4.7 | i | -8.5 | -25.4
CC(C)(C)OC(=O)n1cc(/C=N/NC(=O)c2ccco2)c2ccccc21 | -7.2 | -7.8 | -0.5 | + | -1.4 | 7.1
O=C(COC(=O)c1ccc(F)cc1F)c1ccc[nH]1 | 3.1 | -3.3 | -3.0 | i | -19.1 | 10.9
COc1ccc(CN2C(=O)/C(=C/c3ccncc3)SC2=S)cc1 | 0.8 | -9.5 | 4.2 | i | -4.0 | 23.7*
C#Cc1ccc([C@@H]2C=C(C(=O)N3CCOCC3)O[C@H](OCCCCO)C2)cc1 | -7.2 | -3.0 | -2.8 | + | -3.5 | 0.7
CCCN(CCC)C(=O)Cn1c(=O)c2sccc2n2c(=S)sc(-c3ccccc3)c12 | 13.4 | -1.0 | -2.1 | + | 31.6 | 2.4
O=C(CNc1ccc(Cl)c(C(F)(F)F)c1)N1CCN(S(=O)(=O)c2ccccc2)CC1 | -14.4 | -6.7 | -0.9 | ? | -14.3 | 7.2
CC1CCN(CCc2nc3cc(NC(=O)C(C)C)ccc3n2C)CC1 | -0.2 | 88.2* | -11.0 | i | 5.5 | -31.6
CN1CCc2nc(SCC(=O)Nc3ccc(OC(F)(F)F)cc3)c(C#N)c(-c3cccs3)c2C1 | 10.7 | 4.5 | -4.0 | + | 16.6 | -6.2
Cc1cc2ccccn2c1C(=O)Nc1cccc(Cl)c1 | 11.7 | 15.6 | -7.3 | i | 62.3* | -11.4
CCOC(=O)c1c(N)sc2c1CCC(CC)C2 (stereo not drawn) | -6.5 | 3.9 | -0.8 | i | -5.8 | 3.0
Cc1ccc2c(c1)S/C(=C/c1ccc[n+](C)c1)N2CCO | -1.0 | -2.2 | -4.6 | + | -6.0 | 7.7
CN(C)C(=O)c1ccc(NC(=O)COC(=O)C2(c3ccccc3)CCCC2)cc1 | -5.0 | 6.5 | 4.3 | i | -4.6 | 3.0
CCCN(CCC)CCCNc1ccc(C(=O)Nc2cccc(OC)c2)cc1[N+](=O)[O-] | -7.3 | 39.9* | -6.8 | i | 8.5 | -23.7
CCOC(=O)C1CCN(S(=O)(=O)c2cn(C)c(=O)n(C)c2=O)CC1 | -12.0 | 32.1* | -10.1 | i | 7.3 | -22.1
COc1ccc(C2CCCN2C(=S)Nc2cccc(C)c2C)cc1OC (stereo not drawn) | 17.7 | -11.5 | 5.1 | i | 2.8 | 8.2
CCc1nc2ccc(C(=O)NCCc3ccc(OC)c(OC)c3)cc2nc1CC | -6.1 | -5.1 | -1.5 | i | -0.1 | 6.8
CC(C)[C@H](NC(=O)c1ccccc1)C(=O)OCC(=O)Nc1ccc(S(=O)(=O)N2CCOCC2)cc1 | -16.7 | -16.3 | -0.4 | i | 4.9 | 12.6
C/C(CCc1oc2c(Br)cc(Br)cc2c1-c1ccc(C)o1)=N\O | 11.6 | -34.3 | -8.7 | i | 13.9 | 6.6
CC1Sc2ccc(S(=O)(=O)N3CCC(C(=O)Nc4cccc(Cl)c4)CC3)cc2NC1=O (stereo not drawn) | -7.9 | 25.2 | -1.7 | i | 14.8 | -7.8
COCCN1C(=S)NC(c2cccc(C(F)(F)F)c2)C(C(=O)N2CCOCC2)=C1C (stereo not drawn) | -2.8 | -6.2 | -3.8 | i | 14.3 | 3.2
O=C(Nc1ccn(Cc2ccccc2F)n1)c1ccc(COc2ccc(Br)cc2)cc1 | 18.1 | 32.9* | 1.7 | i | -4.4 | -21.1
CC1=C(C(=O)N2CCOCC2)CC(CC(=O)NC2CC2)C(=O)N1Cc1ccc(F)cc1 (stereo not drawn) | . | -24.3 | -2.5 | i | -10.8 | 3.5
SMILES | ATG4B inhibitor | CHRM1 antagonist | M1 ag | Myeloid diff 2 | SKN-1 block | CHRM1 PAM
N#Cc1c(N2CCN(c3ccc(F)cc3)CC2)nc(N)c2c(N)nc3c(c12)CC(=O)N3C1CC1 | -10.9 | 30.6* | -0.2 | i | 9.2 | -7.9
O=C(N/N=C/c1ccc([N+](=O)[O-])s1)c1cccc(Br)c1 | -5.8 | -11.5 | 0.0 | + | 9.0 | 9.4
Cc1ccccc1OCc1nc2ccccc2c(=O)n1NC(=O)c1ccco1 | -1.3 | -31.0 | 17.6* | i | -23.1 | 3.9
CCc1ccccc1-n1c(SCC(=O)Nc2ccc3c(c2)OCCO3)nc2[nH]ncc2c1=O | 14.4 | 4.8 | -5.1 | i | -3.1 | -1.6
Nc1ccc2c3c(cccc13)CC2 | 9.8 | 5.2 | 12.0 | + | 2.7 | 8.5
CCOc1ccc(C(C)=O)cc1COc1ccc(-c2nnco2)cc1 | -4.9 | -12.0 | -5.3 | i | 0.7 | 9.3
Cc1ccccc1-c1nc(CS(=O)(=O)CC(=O)NC2CCCC2)c(C)o1 | -2.9 | -6.2 | 0.9 | i | 18.5 | 0.0
CC(=O)c1cccc(CN2CCN(Cc3ccc(C)cc3)C(CCO)C2)c1 (stereo not drawn) | -13.8 | 40.2* | -9.1 | i | -4.0 | -19.6
Cc1ccc2c(=O)n3c(nc2c1)C(Cc1ccccc1)NC(=O)c1cc2ccccc2cc1-3 (stereo not drawn) | . | 1.2 | -1.6 | i | 4.1 | -4.5
Cc1ccc(NC(=O)COC(=O)Cc2ccc(Br)cc2)cc1S(=O)(=O)N1CCOCC1 | -9.1 | 35.2* | -1.5 | i | 14.7 | -16.1
CC1CCCC(NC(=O)Cn2c(Cl)nc3c2c(=O)n(C)c(=O)n3C)C1C (stereo not drawn) | 0.0 | -12.8 | -0.9 | i | 9.3 | 6.4
CC(C)[C@H](NS(=O)(=O)c1ccc2c(c1)OCCO2)C(=O)OCC(=O)Nc1cc(Cl)ccc1Cl | -3.7 | 30.6* | 0.9 | i | 0.3 | -16.4
CCCCn1c(N)c(N(CC(C)C)C(=O)c2cc(=O)[nH]c3ccccc23)c(=O)[nH]c1=O | 2.9 | -6.0 | -0.9 | i | -3.6 | 6.4
CCOc1ccc(NS(=O)(=O)c2cc(C(=O)NCCCN3CCCC3=O)ccc2C)cc1 | 5.2 | -5.2 | -3.8 | i | 12.7 | 2.8
COC(=O)c1ccc2nc(-c3ccco3)c(Cc3ccc(OC)cc3C)n2c1 | . | -21.0 | -2.5 | i | 5.2 | -1.4
CCC1(c2ccc(F)cc2)NC(=O)N(CC(=O)N2CCc3ccccc32)C1=O (stereo not drawn) | -8.0 | 8.9 | 23.9* | i | 6.9 | -6.9
CC(=O)Nc1cc(NC(C)=O)cc(C(=O)OCC(=O)N2CC(C)OC(C)C2)c1 (stereo not drawn) | 4.6 | -14.2 | -1.3 | i | 36.1* | -0.5
CCOC(=O)c1cc2cc3ccccc3cc2[nH]1 | 2.7 | 27.5 | 0.0 | i | 39.7* | -7.2

Screening results as filed in PubChem.
